# According to PMC11447256:
# Tests used:
# [1] = molecular target: Eukaryotic translation initiation factor 3 subunit B (UniProt P55884); assay: cross-linking mass spectrometry
# Histone H2A type 2-B = Histone H2A type 2-B (UniProt Q8IUE6); assay: cross-linking mass spectrometry
# [2] = molecular target: Large ribosomal subunit protein eL6 (UniProt Q02878); assay: cross-linking mass spectrometry
# [3] = molecular target: Large ribosomal subunit protein eL8 (UniProt P62424); assay: cross-linking mass spectrometry
# Nucleolar protein 16 = Nucleolar protein 16 (UniProt Q9Y3C1); assay: cross-linking mass spectrometry
# [4] = molecular target: Large ribosomal subunit protein uL13 (UniProt P40429); assay: cross-linking mass spectrometry
# [5] = molecular target: Large ribosomal subunit protein uL15 (UniProt P46776); assay: cross-linking mass spectrometry
# [6] = molecular target: Large ribosomal subunit protein eL31 (UniProt P62899); assay: cross-link between two proteins; cross-linking mass spectrometry
# [7] = molecular target: Large ribosomal subunit protein eL20 (UniProt Q02543); assay: as above
# [8] = molecular target: Small ribosomal subunit protein uS4 (UniProt P46781); assay: cross-linking mass spectrometry
# [9] = molecular target: Small ribosomal subunit protein uS9 (UniProt P62249); assay: cross-linking mass spectrometry
# [10] = molecular target: Large ribosomal subunit protein eL19 (UniProt P84098); assay: cross-link between two proteins; cross-linking mass spectrometry
# [11] = molecular target: Large ribosomal subunit protein eL36 (UniProt Q9Y3U8); assay: as above
# [12] = molecular target: Large ribosomal subunit protein eL43 (UniProt P61513); assay: as above
# [13] = molecular target: Small ribosomal subunit protein eS24 (UniProt P62847); assay: as above
# [14] = molecular target: Small ribosomal subunit protein uS5 (UniProt P15880); assay: as above
# [15] = molecular target: Small ribosomal subunit protein uS8 (UniProt P62244); assay: as above
substance,measurement,setting,value
"Small ribosomal subunit protein uS4, P46781",listed as a hit,[1],yes
"Histone H3.1, P68431",listed as a hit,Histone H2A type 2-B,yes
"Large ribosomal subunit protein uL30, P18124",listed as a hit,[2],yes
"Large ribosomal subunit protein eL13, P26373",listed as a hit,[3],yes
same,listed as a hit,Nucleolar protein 16,yes
"Large ribosomal subunit protein uL16, P27635",listed as a hit,[4],yes
same,listed as a hit,[5],yes
"Large ribosomal subunit protein uL3, P39023",listed as a hit,[4],yes
same,listed as a hit,[6],yes
"Large ribosomal subunit protein uL13, P40429",listed as a hit,[5],yes
same,listed as a hit,[7],yes
"Small ribosomal subunit protein uS3, P23396",listed as a hit,[8],yes
same,listed as a hit,[9],yes
"Large ribosomal subunit protein eL43, P61513",listed as a hit,[10],yes
"Large ribosomal subunit protein eL30, P62888",listed as a hit,[10],yes
"Large ribosomal subunit protein uL1, P62906",listed as a hit,[11],yes
"Large ribosomal subunit protein eL34, P49207",listed as a hit,[12],yes
"Small ribosomal subunit protein uS17, P62280",listed as a hit,[13],yes
"Small ribosomal subunit protein uS2, P08865",listed as a hit,[14],yes
"Small ribosomal subunit protein uS5, P15880",listed as a hit,[15],yes
